Reference: PubChem BioAssay (NCI)
“And” between values parts separate entries of the source, which are not always exact repeats. Equal values may be shown once. Compounds without any hit were thinned out: in the full panel of roughly 83,000, 20% have a hit.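 48-hour exposure, single concentration, 96-well plates; percent growth endpoint where 0 means no net growth. Active: below 10.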 The source made the active and inactive calls.

Test system: HL-60(TB) leukemia
Assay: NCI-60 one-dose screen, 48 h (100 = growth as untreated, 0 = no growth, -100 = all killed)
Conditions: 10 µM unless noted

SMILES	growth
Cc1ccc(NC(=O)Nc2ccc(Nc3ncnc4sc5c(c34)CCOC5)cc2)cc1Cl	108% (inactive)
Clc1ccc2c(c1)C(N1CCNCC1)=Nc1ccccc1O2	50.7% (inactive)
CSc1n(Cc2ccc3ccccc3c2)c(C)c[n+]1Cc1ccc2ccccc2c1	-45% (active)
N#Cc1c2c(nn(-c3ccccc3)c1=O)C(O)=C([N+](=O)[O-])C(c1ccccc1)C2 (configuration not stated)	58.5% (inactive)
CCOC(=O)N1CCN(CCCCl)CC1	85.6% (inactive)
O=[N+]([O-])c1ccc(Cl)c(S(=O)(=O)O)c1	96.4% (inactive)
COc1cc(NCC(=O)Nc2cc(Nc3ccc(C)cc3)ncn2)c(Cl)c(OC)c1Cl	77.2% (inactive)
NC(=Nc1ccc(N)cc1)C(N)=Nc1ccc(N)cc1	59.6% (inactive)
Oc1ccc(N=Nc2ccc(Br)cc2)c(O)c1	-21.8% (active)
CCOC(CN1CCN(CC(C)C(=O)c2ccccc2)CC1)c1ccccc1 (configuration not stated)	110% (inactive)
COc1ccc(-c2nc(-c3nc4ccc(F)cc4[nH]3)cc3c2[nH]c2ccccc23)cc1	26.1% (inactive)
O=C1c2cc(Cl)ccc2S(=O)(=O)c2c(NCCCNCCO)nc3ccccc3c21	-27% (active)
O=C1c2cc3c(cc2-c2c1c1ccc(Cl)cc1c(=O)n2CCCNCCO)OCO3	-64% (active)
Oc1c(Cl)cc(Cl)cc1C=NCC1CCC(CN=Cc2cc(Cl)cc(Cl)c2O)CC1 (configuration not stated)	73.9% (inactive)
O=C(Nn1c2c(sc1=Nc1ccccc1)C(=O)c1ccccc1C2=O)c1cc2ccc1CCc1ccc(cc1)CC2	91.6% (inactive)
CC(=O)Nc1ccc(/C=C/C(=O)c2ccccc2)cc1	79% (inactive)
C=C1C(=O)O[C@H]2[C@H]1CC/C(COC(=O)N[C@H]1C[C@H](O[C@H]3C[C@](O)(C(=O)CO)Cc4c(O)c5c(c(O)c43)C(=O)c3c(OC)cccc3C5=O)O[C@@H](C)[C@H]1O)=C\CC[C@@]1(C)O[C@@H]21	-31.2% (active)
O=C(CN1C(=O)S/C(=C\C(Cl)=C\c2ccccc2)C1=O)NCCc1ccc(O)cc1	3.33% (active)
COC(=O)CCCCCCN=Cc1c(O)c(O)c(C(C)C)c2cc(C)c(-c3c(C)cc4c(C(C)C)c(O)c(O)c(C=NCCCCCCC(=O)OC)c4c3O)c(O)c12	16.6% (inactive)
O=C(CC(c1ccccc1)N1CCOCC1)c1ccccc1 (configuration not stated)	83.1% (inactive)
Nc1n[nH]c2cccc(C#Cc3cccc(C(=O)Nc4cc(C(F)(F)F)cc(C(F)(F)F)c4)c3)c12	39.7% (inactive)

SMILES	growth
COc1ccc2c(c1)c1nc3cc(C)c(C)cc3nc1n2CCN(C)C	-26.4% (active)
CCC1=C[C@@H]2CN(C1)Cc1c([nH]c3ccccc13)[C@@](C(=O)OC)(c1cc3c(cc1OC)N(C=O)[C@H]1[C@@](O)(C(=O)OC)[C@H](OC(C)=O)[C@]4(CC)[C@@H]5C[C@@H]5CN5CC[C@]31[C@@H]54)C2	-19.4% (active)
O=C(O)c1cn(-c2ccccc2)nc1-c1ccc(O)cc1	95.7% (inactive)
Cc1cc(N)c2ccccc2[n+]1CCCCCCCCCC[n+]1c(C)cc(N)c2ccccc21	-65% (active) and -69.4% (active)
CCOc1ccccc1NC(=O)CCl	104% (inactive)
COc1ccc(-c2nsc3c2NC(=O)CC3c2cccc(Cl)c2)cc1 (configuration not stated)	-19.2% (active)
O=C(Nc1nc2ccc(F)cc2s1)c1cccnc1Nc1ccc(Cl)cc1	33.3% (inactive)
Cn1cccc1C(=O)C1C(c2cccc([N+](=O)[O-])c2)C2C3CCCCC3CN2C12C(=O)Nc1ccc(Cl)cc12 (configuration not stated)	17.8% (inactive)
C=C(CN1CCc2c([nH]c3ccccc23)C1)c1ccc(C(=O)Nc2ccon2)cc1	99% (inactive)
Oc1c(C(c2ccc(F)cc2)N2CCCCC2)ccc2cncnc12 (configuration not stated)	-29.3% (active)
CC(=O)c1nc(Nc2ccc(C)cc2)sc1C	101% (inactive)
COc1ccc2c(=O)cc(C(Cl)(Cl)Cl)oc2c1	-32.6% (active)
C=C1C(=O)O[C@H]2[C@H]1CC/C(COC(=O)/C=C\C(=O)NCc1ccc(Cn3c(=O)sn(-c4ccc(Cl)cc4)c3=O)cc1)=C\CC[C@@]1(C)O[C@@H]21	-52.5% (active)
CC(C)OC(=O)Nn1cnc2ccccc21	96.5% (inactive)
COc1cc(/C=C2/C=C(c3ccccc3)N(CCc3ccc(S(N)(=O)=O)cc3)C2=O)cc(OC)c1OC	86.7% (inactive)
Cc1ccc(/C=C/C(=O)c2ccc(N)cc2)c(C)c1	60.3% (inactive)
C=C1[C@@H](O)C[C@H]2C(C)(C)C[C@H](Cl)C[C@]2(C)[C@H]1C[C@H](O)[C@H]1CC(=O)NC1=O	-26% (active)
O=C(/C=C/c1ccccc1)c1cccc(OCCCOc2cccc(C(=O)/C=C/c3ccccc3)c2)c1	82.3% (inactive)
Nc1nccc2c1ccn2-c1ccc(NC(=O)Nc2cccc(C(F)(F)F)c2)cc1	117% (inactive)
Cn1c(=O)c2c(nc(NC3=NS(=O)(=O)c4ccccc43)n2CC(=O)N2CCc3ccccc32)n(C)c1=O	111% (inactive)
C(=C\c1nc2ccccc2[nH]1)/c1nc2ccccc2[nH]1	93.4% (inactive)

SMILES	growth
CCCCCCCCCCCCCCCCCCNC(=S)N/N=C/c1ccc(OC)c(OC)c1	73.6% (inactive)
COc1ccccc1Nc1nc2c(s1)C1=CC[C@H]3[C@@H]4CC[C@H]([C@H](C)CCCC(C)C)[C@@]4(C)CC[C@@H]3[C@@]1(C)CC2	102% (inactive)
Cc1cc(Nc2ccc(Cl)c(Cl)c2)nc(N)n1	62.7% (inactive)
O=C(CCl)N1CCCc2ccccc21	93.3% (inactive)
O=C(/C=C/c1ccc(C(F)(F)F)cc1)c1ccc(Nc2nc(NCCO)nc(N3CCOCC3)n2)cc1	15.4% (inactive)
Cc1ccc(NC(=O)NC(=O)CSc2nc3ccccc3nc2C)cc1	67.9% (inactive)
COc1ccc(-c2c(C)noc2-c2ccc(O)cc2O)cc1	64.9% (inactive)
Cc1nn(-c2ccccc2)c(Oc2ccc(Cl)cc2)c1/C=N\N=c1/sc2ccccc2n1C	78% (inactive)
CC(=O)Nc1nc(C)c(C(=O)NN)s1	117% (inactive)
COC(=O)c1ccc(C(=O)Nc2ccccc2N)cc1	-18.5% (active)
O=C(Cc1ccccc1)Cc1ccccc1	99.2% (inactive)
CC(O)c1nc2c(c(=O)n(C)c(=O)n2C)n1C (configuration not stated)	100% (inactive)
CCCCn1c(=O)c(C2CNC(=O)c3ccccc3N2)cc2ccccc21 (configuration not stated)	96.7% (inactive)
O=C1c2ccccc2CN1c1ccccc1	75.1% (inactive)
COc1ccc(C2SC(C)C(=O)N2CCc2cccs2)cc1OC (configuration not stated)	74.5% (inactive)
COc1cc(C(=O)/C=C/c2c(C)n([O-])c3ccc(C(F)(F)F)cc3[n+]2=O)cc(OC)c1OC	69% (inactive)
O=C1C=CC(=O)N1c1cccc(N2C(=O)C=CC2=O)c1	97.9% (inactive)
C#CC[C@@H]1C[C@]2(C)[C@H]3CC=C4[C@H]5CC(C)(C)CC[C@]5(C(=O)NCCCCN)CC[C@@]4(C)[C@]3(C)CC[C@H]2C(C)(C)[C@H]1OC(C)=O	-46.5% (active)
O=C(O)C1(C(=O)O)CCC1.[NH2-].[NH2-].[Pt+2]	103% (inactive) and 58.7% (inactive)
CC(C)(C)[Si](C)(C)O[C@H]1C(=O)C=CN2CC=C[C@@H]12	89.5% [100 µM] (inactive)
CCCCn1cnc2c(=O)[nH]cnc21	108% (inactive)

SMILES	growth
Cc1cc(N2CCCC2)nc(N(CCCNc2ccnc3cc(Cl)ccc23)Cc2ccc3c(c2)OCO3)n1	-62.9% (active)
COc1ccc(S(=O)(=O)NCCNc2nccc(-c3c(-c4cccc(F)c4)nc4sccn34)n2)cc1	58.8% (inactive)
COc1cc(-n2cc(-c3cc(O)c(C/C=C(\C)CCC=C(C)C)c(O)c3)nn2)cc2c1O[C@]1(C)CC[C@@H](O)C(C)(C)[C@H]1C2	-13.9% (active)
COc1ccc(/C=C/C(=O)c2cccc(NS(C)(=O)=O)c2)cc1	79.6% (inactive)
C/C(=C\CCc1ccoc1)CC/C=C(\C)CCCC1COC(=O)C1 (configuration not stated)	95.8% (inactive)
CC(=O)Nc1cccc2c1CCCC2	89.5% (inactive) and 105% (inactive)
CCOc1ccc2nc3cc(N)ccc3c(N)c2c1	117% (inactive) and 86.7% (inactive)
COCCOc1cnc2ccn([C@H](C)c3nnc4c(F)cc(-c5cnn(C)c5)cn34)c(=O)c2c1	136% (inactive)
Cc1ccc(NC(=O)c2ccc(CN3CC[C@H](N(C)C)C3)c(C(F)(F)F)c2)cc1Nc1nccc(-c2cncnc2)n1	-51.3% (active)
COc1ccc(-c2nc3ccc4[nH]ncc4c3c3c2CCCC3)cc1B(O)O	64.6% (inactive)
c1ncc2[nH]cnc2n1	54.2% (inactive)
CCN(CC)CCNCC(=O)Oc1ccc(/C=C/C(=O)CC(=O)/C=C/c2ccc(OC(=O)CNCCN(CC)CC)c(OC)c2)cc1OC	-22.6% (active)
C=CC(=O)N1CCC[C@H](n2c(=O)n(-c3ccc(Oc4ccccc4)cc3)c3c(N)ncnc32)C1	92.4% (inactive)
Oc1c(Cl)cc(Cl)c2cccnc12	56.4% (inactive) and 5.89% (active)
N#Cc1c(-c2ccc(C(F)(F)F)cc2)cc(NCC2CCS(=O)(=O)CC2)n2c1nc1ccccc12	88.5% (inactive)
Nc1ncnc2c1ncn2C1OC(CO)C(O)C1O (configuration not stated)	65.5% (inactive) and 84.5% (inactive) and 105% (inactive)
O=C1CNC(c2ccccc2)C(c2ccccc2)N1 (configuration not stated)	106% (inactive)
CC12CCC3c4ccccc4CCC3(CO1)C2 (configuration not stated)	87.7% (inactive)
O=C1NC(c2ccc(Cl)c(Cl)c2)=C/C1=C\c1ccccc1	94.1% (inactive)
